Assay outcomes: PubChem, National Center for Advancing Translational Sciences (NCATS)
Only some compounds are listed: those with a hit (about 6.5% of all), similar ones and a draw of the others.
FMDV antiviral – blocks foot and mouth disease virus. FMDV antiviral cell-based qHTS. Potency, µM (titrated, usually from 57.9 µM), for the others: at the top dose activity change, negative = inhibition, most hits filed as inhibitors. 410,000 tested, 1.2% active. AID 1159524; calls by dose curve; tested in HEK293T cells; note: read-out not given here; potency is the fitted concentration of half-maximal effect; nearly all actives have a fitted effect of over 45% in size
Vaccinia Venus – inhibitors of vaccinia virus (Venus reporter) | Vaccinia virus Venus reporter expression, fluorescence | 330,000 tested, 0.46% active | AID 720580 | Potency, µM (titrated, usually from 36.5 µM), inactives show at the top dose activity change, negative = inhibition, most hits filed as inhibitors; calls by dose curve; tested in A549 cells; note: potency is the fitted concentration of half-maximal effect; nearly all actives have a fitted effect of over 30% in size
HCMV antiviral – inhibitors of human cytomegalovirus; 410,000 tested, 4.5% active; HFF cells, HCMV-luciferase reporter, 72 h; hits give low values; activity change, negative = inhibition, % at 57.5 µM; in the data active = activity change below about -60%; inconclusive = no clear call, values can overlap the other calls; inactive = above about -39%
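HFF cells seeded 16 h at 37C, treated with compounds, infected with luciferase-reporter HCMV at MOI 1 PFU/cell; luciferase read at 72 h post infection, normalized to buffer-only and Salinomycin controls.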
MARV entry inh – Marburg virus entry inhibition; Marburg virus pseudotyped entry inhibition, cell reporter; Potency, µM (series often up to 37.8 µM), for inactives: at the highest dose activity change, negative = inhibition, usual class: inhibitors; 300,000 tested, 1.8% active; AID 540276; calls by dose curve; tested in HEK293 cells; note: potency is the fitted concentration of half-maximal effect
Lassa entry inh – Lassa virus entry inhibition; Lassa virus pseudotype entry inhibition, cell reporter; Potency, µM (top dose mostly 37.9 µM), without a hit: at the top dose activity change, negative = inhibition, actives largely listed as inhibitors; 300,000 tested, 1.2% active; AID 540256; calls by dose curve; tested in HEK293 cells; note: potency is the fitted concentration of half-maximal effect; nearly all actives have a fitted effect of over 50% in size
Vaccinia mCherry – inhibitors of vaccinia virus infection (mCherry reporter signal); Vaccinia virus mCherry reporter infection, fluorescence; Potency, µM (series often up to 36.5 µM), for the others: at the highest dose activity change, negative = inhibition, actives largely listed as inhibitors; 310,000 tested, 0.63% active; calls by dose curve; tested in A549 cells; note: potency is the fitted concentration of half-maximal effect; nearly all actives have a fitted effect of over 35% in size
An asterisk follows results filed as active; i = inactive; ? = inconclusive; . = no result given; ! = repeats disagree; [ ] = dose if it differs, or a comment. % is set by controls: 0 for no effect and ±100 for the full control effect.

SMILES	FMDV antiviral	Vaccinia Venus	HCMV antiviral	MARV entry inh	Lassa entry inh	Vaccinia mCherry
Nn1cnnc1N/N=C/c1cc(Br)cc(Br)c1O	-18.1%	?	?	?	?	8.91µM*
O=C(O)[C@H]1CCCN1	-2.4%	-7.4%	.	.	.	-6.3%
COc1ccccc1CN(Cc1ccco1)c1cnc(S(C)(=O)=O)nc1C(=O)Nc1cc(C)ccc1C	-7.3%	-11.6%	-7.1	?	?	-10.8%
CCS(=O)(=O)c1ccc(N=Nc2ccc(O)c3ncccc23)c(OC)c1	?	?	-92.1*	?	?	7.94µM*
CN(C)Cc1cc(C(C)(C)c2cc(CN(C)C)c(O)c(CN(C)C)c2)cc(CN(C)C)c1O	11.9%	.	12.4	11.6µM*	?	.
CC(=O)CCN1CCSCCS1(=O)=O	.	.	4.2	.	.	.
COc1ccc(-c2c(C)oc3c(CN4CCN(C)CC4)c(O)ccc3c2=O)cc1	-10.0%	-11.5%	-62.5*	.	.	-18.0%
COc1ccc(OC(=O)N2CCOCC2)cc1	42.7%	.	64.6	.	.	.
CC1=CC=CN2C[C@H](O)CN=C12	.	.	.	12.2%	.	.
CSc1ccc(C(=O)C2CCCN(Cc3cccn3-c3cccnc3)C2)cc1 (stereo not given)	?	-20.7%	-31.0	?	?	-27.9%
O=S(=O)(c1ccccc1Cl)N1CCCC1c1nc(-c2ccc(Cl)cc2)no1 (stereo not given)	?	.	-67.9*	?	?	.
CC(=O)N1CCCc2cc(S(=O)(=O)N3CCN(c4ccccc4F)CC3)ccc21	?	-11.9%	-27.4	.	-9.7%[46.1 µM]	-4.6%
NC(C(=O)O)C(CC(=O)O)c1ccc(Cl)cc1 (stereo not given)	-6.8%	-10.9%	.	.	.	-8.9%
COc1cccc(CSc2nc3n(n2)C(c2cccs2)C(C(=O)Nc2ccccc2C)=C(C)N3)c1 (stereo not given)	-7.7%	-19.3%	-11.3	.	-6.1%[46.1 µM]	-28.5%
COc1c2c(cc3c1OCO3)C13C=CC(OC)CC1N(C2)CC3O (stereo not given)	-4.7%	-16.6%	.	.	.	-12.8%
CCn1cc2nc(SCc3cc(C)ccc3C)n(CCc3ccccc3)c(=O)c2n1	0.0%	-20.9%	-86.4*	.	3.98µM*	?
Cc1cccn2c(=O)c3cc(C(=O)NCCN4CCOCC4)c(=N)n(CCCN4CCOCC4)c3nc12	-1.6%	-8.8%	-2.5	7.94µM*	?	i
Cc1ccc(S(=O)(=O)N2CCN(CC(=O)N3CCOCC3)CC2)cc1	4.4%	-12.4%	3.7	?	15.3%[46.1 µM]	-19.9%
COc1ccc(CCN(C)Cc2ccc(OCc3ccccc3)c(OC)c2)cc1OC	4.1%	-18.1%	-7.8	?	-10.2%	i
CCOc1ccc(/C=N/Nc2cc(N3CCOCC3)ncn2)c(O)c1	?	?	23.7	.	.	?
Oc1c(CN2CCCCC2)cc(COCc2ccccc2)c2cccnc12	-28.0%	?	-96.3*	?	2.24µM*	2.51µM*
N=c1c(C(=O)NCCc2ccccc2)cc2c(=O)n3ccccc3nc2n1Cc1ccco1	-26.1%	-7.5%	?	?	?	-16.3%
CCc1ccc(NC(=O)CSc2nc3n[nH]c(C)c3c(=N)n2-c2ccc(C)cc2)cc1	-5.8%	?	-90.6*	.	-2.7%[46.1 µM]	?
COC(=O)N/N=C/c1cn(CCOc2ccccc2OC)c2ccccc12	-21.2%	.	.	.	.	.
Cc1cc(C)c(C(=O)/C=C/C=C/c2ccccc2)c(=O)[nH]1	38.6%	?	12.0	5.5%	-13.9%	-28.5%
SMILES	FMDV antiviral	Vaccinia Venus	HCMV antiviral	MARV entry inh	Lassa entry inh	Vaccinia mCherry
COc1ccc(-c2nc3ccccn3c2NC2CCCCC2)cc1SC1CCCCC1	?	?	-98.7*	.	.	?
Cc1cnc(C)c(-c2cccc3c2OC(CNC(=O)C2(c4ccc(Cl)cc4)CC2)C3)n1 (stereo not given)	-7.7%	-4.8%	.	.	.	-10.0%
CC(=O)OCC(COC(C)=O)(CN1C(=O)c2ccccc2C1=O)CN1C(=O)c2ccccc2C1=O	.	.	0.5	.	.	.
O=C(Oc1ccnc2cc(Cl)ccc12)N1CCOCC1	-17.0%	-7.1%	-75.7*	-8.7%	-22.4%	-11.4%
CC(CN(C)C)CN1c2ccccc2Sc2ccccc21 (stereo not given)	?	-23.3%	?	.	.	-3.7%
CC(=NNc1cc(C)c2cc(C)ccc2n1)c1ccccn1	.	.	-99.8*	.	.	.
O=C(Nc1c(C(=O)c2ccccc2)oc2ccccc12)c1cc(-c2ccccc2O)n[nH]1	-26.9%	?	1.8	?	-6.9%	?
Clc1ccc(Nc2nc(-c3ccccc3)c3cc(Cl)ccc3n2)cc1	-18.7%	-16.3%	-60.5*	.	3.5%[46.1 µM]	-0.5%
COc1ccc(C[C@H]2CN3C(=NC[C@@H]3Cc3ccc(O)cc3)N2C[C@H](C)NC(=O)c2ccc(C)c(Br)c2)cc1	-17.5%	12.6µM*	.	.	.	?
CCn1cc(C(=O)N(C)c2cc(C)ccc2OC)c2cc(OC)c(OC)cc2c1=O	-19.9%	.	.	.	.	.
CCOC(=O)/C(=C/c1c(C)n(C)c2ccc([N+](=O)[O-])cc12)C(C)=O	12.6µM*	-5.6%	-85.4*	?	-13.4%	i
COCCNc1nc(Nc2ccc(C)cc2C)c2sccc2n1	?	-28.6%	-76.0*	.	.	-10.8%
Cc1cc(-c2csc(NC(=O)c3ccc(S(=O)(=O)N(C)C)cc3)n2)c(C)n1-c1ccccc1	31.6µM*	-12.7%	-24.8	1.26µM*	?	-3.7%
CC(C)c1nnc(NC(=O)c2nc(SCc3ccc(F)cc3)ncc2Cl)s1	35.2%	8.5%	3.9	29.3%[46.1 µM]	9.4%[46.1 µM]	-0.7%
CCCCOc1cccc(-c2cc(C(=O)NNC(=S)NCC)c3ccccc3n2)c1	75.6%	-12.1%	-7.4	-9.4%	30.3%[14.3 µM]	-21.9%
Clc1cccc(-c2nc3ccccn3c2Nc2ccc3c(c2)OCCO3)c1	-4.2%	-8.3%	-103.9*	-25.0%[46.1 µM]	1.0%[46.1 µM]	-8.0%
CC(C)ON(CC(=O)NO)S(=O)(=O)c1ccc(-c2ccccc2)cc1	-22.5%	.	.	.	.	.
Cc1ccc(CNC(=O)C2CCN(c3nc4ccccc4n(C)c3=O)CC2)cc1	-9.9%	2.0%	-1.6	11.7%[46.1 µM]	-22.6%[46.1 µM]	6.1%
CCN1/C(=C/C=C/C=C/c2sc3ccccc3[n+]2CC)Sc2ccccc21	.	89.8%	.	4.61µM*	1.84µM*	48.0%
COCCOC(=O)c1[nH]c2c(c1C)C(=O)CC(c1cc(OC)ccc1OC)C2 (stereo not given)	-9.3%	-25.4%	3.9	.	.	-19.2%
O=C(CNC(=O)c1ccccc1Br)N/N=C/c1cc(Br)ccc1O	-17.8%	.	33.1	.	.	.
C=CCn1c(O)c(C(C)=NCc2cc(OC)cc(OC)c2)c(=O)[nH]c1=O	-24.5%	5.01µM*	86.0	?	-22.8%	8.91µM*
O=C(NNc1ccc([N+](=O)[O-])cc1)c1ccccc1Cl	3.5%	-8.8%	-86.3*	.	.	-13.0%
CN(C)c1ccc(/C=C/c2ccnc3ccc([N+](=O)[O-])cc23)cc1	.	40.6%	.	.	.	-13.7%
O=C(/C=C/c1ccccc1O)c1ccco1	?	12.6µM*	-17.4	-24.6%	?	?
O=C([C@@H]1C[C@@H](Sc2nc3ccccc3[nH]2)CN1Cc1ccc(Cl)cc1)N1CCN(c2ccccc2F)CC1	10.5%	-22.1%	.	.	.	-9.7%
